The sample as a whole holds a higher share of hits than the screen did.
HT1080 IDH1KD tx – HT-1080 IDH1 knockdown cell toxicity (counter line); HT-1080 IDH1 knockdown viability, ATP luminescence, 48 h; Potency, µM (series often up to 46.1 µM), for inactives: at the highest dose activity, negative = toxicity, actives largely listed as cytotoxic; actives 2% (n = 360,000); AID 686971;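 also: potency is read from the fitted curve at half-maximal effect; 0% = DMSO wells and -100% = cell-free medium wells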
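Knockdown cells (IDH1KD HT-1080) received compounds 2 h after plating at 750 cells/well and were kept 48 h at 37 °C in 5% FBS RPMI. A CellTiter-Glo luminescence read gave % activity for curve fitting.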
HT1080NT lethal – kills 2HG-producing HT-1080-NT fibrosarcoma cells. Potency, µM (titrated, usually from 46.1 µM), for inactives: at the highest dose activity, negative = less viability, hits mostly cytotoxic. actives 1.6% (n = 360,000). AID 686970. HT-1080-NT fibrosarcoma viability, CellTiter-Glo ATP luminescence, 48 h;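 also: NT is the 2HG producing partner of a matched IDH1 knockdown line; potency is read from the fitted curve at half-maximal effect; 0% = DMSO-treated cells and -100% = media-only wells without cells; nearly all actives have a fitted effect of over 55% in size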
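Viability by CellTiter-Glo luminescence after 48 h compound exposure at 37C of HT-1080-NT cells (750/well, RPMI, 5% FBS). % activity scaled between DMSO wells and medium-only wells, then curve-fitted and categorized by curve class.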
TDP1 cell CPT – DT40-hTDP1 cell growth loss with CPT. chicken DT40 Tdp1-/-;hTDP1 cells + 20 nM CPT, ATP luminescence, 48 h. Potency, µM (doses to about 46.2 µM), for inactives: at the highest dose activity change, negative = growth inhibition, usual class: inhibitors. actives 12% (n = 420,000); also: potency is read from the fitted curve at half-maximal effect; nearly all actives have a fitted effect of over 55% in size
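Chicken DT40 Tdp1-/- cells stably complemented with human TDP1 were seeded at 400 cells/well in medium containing 20 nM camptothecin, exposed to pin-transferred compounds, and grown at 37 °C for at least 48 hr. Viability was read as ATP luminescence.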
IL1B secr inh – inhibitors of inflammasome signaling (IL-1 beta secretion); THP-1 LPS/ATP IL-1B secretion, AlphaLISA, 16 h; hits give low values; activity change, % at 57.5 µM; actives 4.7% (n = 360,000); in the data active = activity change below about -50%; inconclusive = mostly about -30% to -49%
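THP-1 cells pretreated 1 hr with compounds (up to 57.5 uM final), then stimulated with LPS (250 ng/mL final) plus ATP (1.25 mM final); secreted IL-1B measured by AlphaLISA after 16 hr, decreased signal indicating inhibition.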
12-LOX inh – ALOX12 (human) lipoxygenase inhibition | Potency, µM (doses to about 108 µM), without a hit: at the highest dose activity change, negative = inhibition, actives largely listed as inhibitors | actives 1.1% (n = 580,000) | AID 1671190 | purified 12hLO, xylenol orange hydroperoxide absorbance | P18054; also: potency is read from the fitted curve at half-maximal effect
Target sequence (P18054 whole entry, looked up): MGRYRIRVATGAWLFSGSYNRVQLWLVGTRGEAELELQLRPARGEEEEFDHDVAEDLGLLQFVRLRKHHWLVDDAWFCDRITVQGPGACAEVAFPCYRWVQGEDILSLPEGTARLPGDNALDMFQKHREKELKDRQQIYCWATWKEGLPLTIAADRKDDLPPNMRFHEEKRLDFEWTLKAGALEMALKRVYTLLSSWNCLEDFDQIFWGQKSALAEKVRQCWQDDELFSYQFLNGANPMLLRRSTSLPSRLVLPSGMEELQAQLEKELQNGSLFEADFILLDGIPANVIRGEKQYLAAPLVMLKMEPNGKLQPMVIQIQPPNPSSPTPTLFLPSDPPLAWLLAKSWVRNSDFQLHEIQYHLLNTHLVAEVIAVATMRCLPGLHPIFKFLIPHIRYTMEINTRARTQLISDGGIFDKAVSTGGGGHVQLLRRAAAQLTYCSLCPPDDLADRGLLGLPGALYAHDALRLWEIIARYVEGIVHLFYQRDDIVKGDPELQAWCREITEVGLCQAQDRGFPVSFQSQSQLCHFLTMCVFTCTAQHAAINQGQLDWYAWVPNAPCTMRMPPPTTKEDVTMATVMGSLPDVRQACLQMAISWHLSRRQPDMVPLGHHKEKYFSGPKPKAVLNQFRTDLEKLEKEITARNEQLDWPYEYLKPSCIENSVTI
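Purified human 12hLO (150 nM final) in 25 mM Hepes, 0.01% Triton X-100, pH 7.0 was preincubated 15 min at room temperature with compound. Then 40 uM arachidonic acid was added, 30 min. Hydroperoxide was read by Fe-XO absorbance ratio 573/405 nm.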
DT40 TDP1 no CPT – qHTS for Inhibitors of human tyrosyl-DNA phosphodiesterase 1 (TDP1): qHTS in cells in absence of CPT. DT40 Tdp1-/- hTDP1 cells, no CPT, ATP luminescence, 48 h. Potency, µM (doses to about 46.2 µM), inactives show at the highest dose activity change, negative = growth inhibition, usual class: inhibitors. actives 15% (n = 420,000). AID 686978, 2013; also: potency is read from the fitted curve at half-maximal effect; nearly all actives have a fitted effect of over 55% in size
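Cells were dispensed at 400 per well, compounds added by pin tool, plates incubated ≥48 hr at 37 °C, then CellTiter-Glo added for 30 min at room temperature before luminescence reading. Line: DT40 Tdp1-/- complemented with hTDP1; camptothecin omitted.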
The depositor's hits bear a star. Unless noted, calls follow the shape of the dose curve; as a rule, active = well fitted curve in the direction sought with a large enough effect; inconclusive = small, poorly fitted or top-dose-only effect, or another doubt; inactive = no such curve, though single readings can be large; an effect the other way counts as inactive or inconclusive. Unless noted, % is scaled to controls: 0 for no effect and ±100 for the full control effect.

For CCOc1ccccc1NC(=O)CSc1nc2cc(O)ccc2c(=O)n1-c1ccc(OC)c(OC)c1 the results were HT1080 IDH1KD tx inconclusive, HT1080NT lethal inconclusive, TDP1 cell CPT 18.4µM*, IL1B secr inh 33.6, 12-LOX inh 4.0% and DT40 TDP1 no CPT inconclusive.
Screening CCOc1ccc(N=Cc2ccc3ccccc3c2)cc1 returned HT1080 IDH1KD tx 10.1%, HT1080NT lethal 0.7%, TDP1 cell CPT -15.3%, IL1B secr inh -8.8, 12-LOX inh 25.2% and DT40 TDP1 no CPT -18.8%.
Screening COc1ccc(C(=O)CCC#N)cc1OC returned 12-LOX inh 3.1%.
`CCSC1=NSC2=NC(=O)/C(=C\c3coc4ccccc4c3=O)C(=N)N12` gave HT1080 IDH1KD tx 3.3%, HT1080NT lethal 6.4%, TDP1 cell CPT -0.1%, IL1B secr inh 0.0, 12-LOX inh 44.7µM* and DT40 TDP1 no CPT inconclusive.
For CC(=O)N1CCN(c2ccnc3cc(Cl)ccc23)CC1 the results were HT1080 IDH1KD tx -5.3%, HT1080NT lethal 5.7%, TDP1 cell CPT -13.2%, IL1B secr inh -18.9, 12-LOX inh 4.2% and DT40 TDP1 no CPT -27.5%.
CCCCN(Cc1ccccc1)c1ccc(NS(=O)(=O)c2ccc(C(C)(C)C)cc2)cc1C(=O)O was read as 12-LOX inh 14.1µM*.
For COc1cccc(NC(=O)CN(C)C(=O)CNC(=O)c2ccc(Oc3ccccc3)cc2)c1 the results were HT1080 IDH1KD tx -21.0%, HT1080NT lethal -18.6%, TDP1 cell CPT inconclusive, IL1B secr inh -96.3*, 12-LOX inh -39.0% and DT40 TDP1 no CPT inconclusive.
For COc1ccc(-c2nc3scc(CCNS(=O)(=O)c4ccc5c(c4)OCCO5)n3n2)cc1OC the results were TDP1 cell CPT inconclusive, 12-LOX inh inconclusive and DT40 TDP1 no CPT 20.6µM*.
`O=C1CC(N2CCN(Cc3ccc(Cl)cc3)CC2)C(=O)N1CCc1ccccc1` (stereo not given) gave HT1080 IDH1KD tx 1.3%, HT1080NT lethal -5.1%, TDP1 cell CPT 14.6µM*, IL1B secr inh 20.5, 12-LOX inh 0.0% and DT40 TDP1 no CPT 18.4µM*.
CNC(=S)/N=C/NOCc1ccc(Cl)cc1Cl was read as HT1080 IDH1KD tx inconclusive, HT1080NT lethal inconclusive, TDP1 cell CPT inconclusive, IL1B secr inh -51.2*, 12-LOX inh inconclusive and DT40 TDP1 no CPT 20.6µM*.
Screening CS(=O)(=O)Nc1ccc(C2=NN(C(=O)c3ccco3)C(c3ccc(F)cc3)C2)cc1 (stereo not given) returned HT1080 IDH1KD tx -30.4%, HT1080NT lethal -22.2%, TDP1 cell CPT -29.5%, IL1B secr inh -78.7*, 12-LOX inh -15.9% and DT40 TDP1 no CPT 16.4µM*.
`COc1ccccc1N(CC(=O)Nc1ccc(C)c(Cl)c1)S(=O)(=O)c1ccc(C)cc1` gave TDP1 cell CPT 20.6µM*, 12-LOX inh -15.4% and DT40 TDP1 no CPT 18.4µM*.
Screening Cc1cc(C(=O)N/N=C/c2ccc3c(c2)OCO3)c(C)n1-c1ccc(F)cc1 returned HT1080 IDH1KD tx -21.6%, HT1080NT lethal -5.8%, TDP1 cell CPT inconclusive, IL1B secr inh -9.4, 12-LOX inh 0.6% and DT40 TDP1 no CPT 13µM*.
For CCOC(=O)C1=C(CS(=O)(=O)c2ccc(C)cc2)NC(=O)NC1c1cc(OC)c(OC)c(OC)c1 (stereo not given) the results were HT1080 IDH1KD tx -2.4%, HT1080NT lethal -8.5%, TDP1 cell CPT 10.9%, IL1B secr inh 14.6, 12-LOX inh -3.3% and DT40 TDP1 no CPT -8.1%.
`Cc1cccc(CC(=O)N2CCC(n3cc(-c4nc(C)no4)nn3)CC2)c1` gave 12-LOX inh 24.7%.
For Cc1ccccc1S(=O)(=O)N1CCC(C(=O)NCc2csc(-c3ccccc3)n2)CC1 the results were 12-LOX inh -6.9%.
COC(=O)c1ccc(CN(C)Cc2ccsc2)cc1 was read as 12-LOX inh -2.2%.
For COc1ccccc1CCNC(=O)c1sc(NC2CCCC2)nc1C the results were 12-LOX inh -20.9%.
Screening Cc1ccccc1C(=O)N1CCC(N2CCCCCC2=O)CC1 returned 12-LOX inh 89.1µM*.
For COc1cccc2c1OC[C@@H](CO)[C@H]2N(C)C(=O)Nc1ccccc1 the results were HT1080 IDH1KD tx 6.4%, HT1080NT lethal 12.9%, TDP1 cell CPT -5.1%, IL1B secr inh 17.8, 12-LOX inh 19.4% and DT40 TDP1 no CPT -0.3%.
COc1ccc(-c2cc3c(=O)n(CC(=O)NCCCN4CCC(N5CCCCC5)CC4)ncn3n2)cc1 was read as HT1080 IDH1KD tx -1.0%, HT1080NT lethal -14.4%, TDP1 cell CPT 14.6µM*, IL1B secr inh -11.5, 12-LOX inh -7.2% and DT40 TDP1 no CPT inconclusive.

Screening results from PubChem.
